Where “and” joins values, the source holds several entries; their conditions need not be identical. Equal values may be shown once. Records with an inconclusive call do not appear. Calls of active or inactive are those of the source. The call rests on the fitted dose curve; in most records, active means well fitted inhibition curve with a large enough effect; inconclusive means small, poorly fitted or top-dose-only effect; inactive means no such curve, though single readings can be large or run the other way.
Experiment: Primary qHTS for inhibitors of nuclear receptor binding SET domain protein 2 (NSD2) in an RCH-ACV wild type WT cells (2C) (AID 1645877); further: nearly all actives have a fitted effect of over 70% in size
Details: RCH-ACV (leukaemia line) NSD2 WT (2C) viability, CellTiter-Glo, 72 h; series mostly up to 44.9 µM; activity change, negative = cell killing: at the top concentration
Description: Assay Provider: Jonathan D. Licht, MD
University of Florida College of Medicine, Gainesville, FL
Mutations in epigenetic regulators are common in relapsed pediatric acute lymphoblastic leukemia (ALL). Here, we uncovered the mechanism underlying the relapse of ALL driven by an activating mutation of the NSD2 histone methyltransferase (p.E1099K). […] Correction of this mutation restored glucocorticoid sensitivity. The transcriptional response to glucocorticoids was blocked in NSD2 mutant cells due to depressed glucocorticoid receptor (GR) levels and the failure of glucocorticoids to autoactivate GR expression. […] Pre-treatment of NSD2 p.E1099K cell lines and PDX samples with PRC2 inhibitors reversed glucocorticoid resistance in vitro and in vivo.
High-throughput drug screening of isogenic RCH-ACV cell lines was performed at the National Center for Advancing Translational Science (NCATS), National Institutes of Health as previously described (1). Briefly, isogenic RCH-ACV NSD2 p.E1099K mutant (9B) and WT cells (2C) were plated at 500 cells/well in a 1536-well plate with a 72-hour incubation with compounds prior to addition of CellTiter-Glo to assess cell viability. NCATS libraries screened include: NPC, MIPE 5.0, Kinase and NPACT. To determine compound activity in the qHTS assay, the concentration-response data for each sample was plotted and modeled by a four-parameter logistic fit yielding IC50 and efficacy (maximal response) values. The area under the curve (AUC) of the dose-response curve ensures both efficacy (magnitude of cell killing) and potency (concentration that elicits cell killing) are accounted for in the analysis of activity.
1. Tobie D Lee, Olivia W Lee, Kyle R Brimacombe, Lu Chen, Rajarshi Guha, Sabrina Lusvarghi, Bethilehem G Tebase, Carleen Klumpp-Thomas, Robert W Robey, Suresh V Ambudkar, Min Shen, Michael M Gottesman, Matthew D Hall. A High-Throughput Screen of a Library of Therapeutics Identifies Cytotoxic Substrates of P-glycoprotein. Mol Pharmacol. 2019, Nov;96(5):629-640.
On the % scale 0 is the no-effect control and ±100 the full control effect.

SMILES	Potency	activity change, negative = cell killing	outcome
O=C(Nc1ccc(Cl)cc1)Nc1ccc(Cl)c(C(F)(F)F)c1	2.99 µM (active)		
COc1ccccc1N1CCN(CCN2C(=O)CC3(CCCC3)CC2=O)CC1		0.909% (inactive)	
CCOC(=O)C1=C(C)NC(C)=C(C(=O)OCC)C1c1ccccc1/C=C/C(=O)OC(C)(C)C	16.8 µM (active)		
CCCC(=O)Nc1ccc(O)c(C(C)=O)c1		-22.4% (inactive)	
CNC(=O)c1c(I)c(NC(C)=O)c(I)c(C(=O)O)c1I		-3.44% (inactive)	
CN(C)CCN(Cc1ccsc1)c1ccccn1		5.27% (inactive)	
Cc1nc(C2CCCCC2)c(-c2ccc(S(N)(=O)=O)c(F)c2)o1	13.3 µM (active)		
CC(C)(C)CC(=O)OCC(=O)[C@@]1(O)CC[C@H]2[C@@H]3CCC4=CC(=O)C=C[C@]4(C)[C@H]3[C@@H](O)C[C@@]21C	0.0531 µM (active)		
O=P(O)(O)OCC(O)CO (stereo not given)		-5.51% (inactive)	
COc1ccc2c(c1)CCCC2=O			inactive
CC(C)(Oc1ccc(Cl)cc1)C(=O)OCCCOC(=O)C(C)(C)Oc1ccc(Cl)cc1		5.73% (inactive)	
OCc1c[nH]c2ccccc12	24.3 µM (active)		
CC(C)(C)C(O)/C=C/c1ccc2c(c1)OCO2 (stereo not given)		-9.51% (inactive)	
Cn1cnc2c(NCc3ccccc3)nc(NCCO)nc21		-21% (inactive)	
CC1(C)S[C@@H]2[C@H](NC(=O)C(c3ccccc3)S(=O)(=O)O)C(=O)N2[C@H]1C(=O)O (stereo not given in full)		3.91% (inactive)	
CCCCCCCCCCCCCCCC[N+](C)(C)Cc1ccccc1	0.668 µM (active)		
CO[C@@]1(NC(=O)CSC[C@@H](N)C(=O)O)C(=O)N2C(C(=O)O)=C(CSc3nnnn3C)CS[C@@H]21			inactive
O=C1c2ccccc2CCc2ccccc21		4.54% (inactive)	
Cn1c(=O)c2c(ncn2CC(=O)O)n(C)c1=O		7.3% (inactive)	
CCOC(=O)C(=O)CCCCCCl		-1.28% (inactive)	

SMILES	Potency	activity change, negative = cell killing	outcome
O=C1Nc2ccccc2C1(c1ccc(O)cc1)c1ccc(O)cc1	16.8 µM (active)		
CN=C(N)NC(=O)Nc1c(C)cccc1C		4.77% (inactive)	
CC1CN(c2cc3c(cc2F)c(=O)c(C(=O)O)cn3-c2ccc(F)cc2F)CCN1 (stereo not given)		-0.258% [at 4.96 µM] (inactive)	
Cc1cc(O)c2c(O)c3c(O)cccc3cc2c1		4.64% (inactive)	
COC(=O)c1ccc(NC(C)=O)cc1OC		-4.27% (inactive)	
COc1cc(NS(=O)(=O)c2ccc(N)cc2)nc(C)n1			inactive
CC(=O)Nc1c(I)c(NC(C)=O)c(I)c(C(=O)O)c1I		7.48% (inactive)	
CN1CC[C@H](c2c(O)cc(O)c3c(=O)cc(-c4ccccc4Cl)oc23)[C@H](O)C1	0.0106 µM (active)		
COc1ccccc1N1CCN(CC(O)COc2cc(OC)c(OC)c(OC)c2)CC1 (stereo not given)			inactive
N#C/C(=C1/SC[C@@H](c2ccc(Cl)cc2Cl)S1)n1ccnc1	11.9 µM (active)		
O=C1NC(c2cccc([N+](=O)[O-])c2)=CCN1c1ccccc1O		-18.1% [at 17.3 µM] (inactive)	
CCN1C(=O)c2ccccc2C1Nc1ccc(OCCN2CCCCC2)cc1 (stereo not given)		4.51% (inactive)	
CC(CCc1ccc2c(c1)OCO2)NN (stereo not given)			inactive
CCCC(CCC)(C(=O)OCC)C(=O)OCC		4.72% (inactive)	
Cc1cc(OCCOCC[N+](C)(C)Cc2ccccc2)ccc1C(C)(C)CC(C)(C)C	1.19 µM (active)		
Cc1nc([N+](=O)[O-])cn1-c1ccc([N+](=O)[O-])cc1			inactive
Nc1c[n+](N2CCOCC2)no1		9.11% (inactive)	
O=C(O)Cn1cnnn1		6.53% (inactive)	
CC(C)=CCC/C(C)=C/CC/C(C)=C/CCC(=O)OC/C=C(\C)CCC=C(C)C			inactive
CC1(C)O[C@@H]2C[C@H]3[C@@H]4C[C@H](F)C5=CC(=O)C=C[C@]5(C)[C@@]4(F)[C@@H](O)C[C@]3(C)[C@]2(C(=O)CO)O1	0.8 nM (active) and 5.9 nM (active)		
